In PubChem BioAssay (EPA / NIEHS):
Several values for one entry are separate records, joined by “and”; a condition that tells them apart may be missing. Identical values can stand only once. Some structures have more than one record in an assay (separate samples or runs), and their calls can disagree. Activity calls are given as the source filed them. Rule for the calls: active = hit-call score of the fitted dose curve at least 0.9, where 1 is the maximum; inactive = score below 0.9.

Assays:
[1] = read-out: Interleukin-1 alpha (IL1a), IL1A (gene 3552); experiment: BSK_KF3CT_IL1a: BioMAP Diversity Plus: KF3CT Assay for Interleukin-1 alpha (IL1a) Biomarker Activity (AID 2283070); conditions: primary human keratinocytes with fibroblasts; actives raise or lower the signal
In short: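 Primary human keratinocyte plus foreskin fibroblast co-culture, dosed and measured at 24 h in 96-well plates. IL-1a level quantified by ELISA; bidirectional fit relative to DMSO.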

[2] = read-out: TIMP metallopeptidase inhibitor 2 (TIMP2), TIMP2 (gene 7077); experiment: BSK_KF3CT_TIMP2: BioMAP Diversity Plus: KF3CT Assay for TIMP metallopeptidase inhibitor 2 (TIMP2) Biomarker Activity (AID 2283071); conditions: primary human keratinocytes with fibroblasts; actives raise or lower the signal
In short: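 Cells: human keratinocytes co-cultured with foreskin fibroblasts. Treat with chemical, 24 h. Measure TIMP-2 by ELISA; fit curves bidirectionally vs DMSO baseline.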

[3] = read-out: Transforming growth factor beta 1 (TGFb1), TGFB1 (gene 7040); experiment: BSK_KF3CT_TGFb1: BioMAP Diversity Plus: KF3CT Assay for Transforming growth factor beta 1 (TGFb1) Biomarker Activity (AID 2283072); conditions: primary human keratinocytes with fibroblasts; actives raise or lower the signal
In short: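 Primary human skin cells (keratinocytes, foreskin fibroblasts) were co-cultured, exposed to test chemical and sampled at 24 h. TGF-b1 levels were measured by ELISA and fitted bidirectionally relative to DMSO.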

[4] = read-out: C-C motif chemokine 2 (Homo sapiens) (UniProt P13500); experiment: BSK_KF3CT_MCP1: BioMAP Diversity Plus: KF3CT Assay for Monocyte Chemoattractant Protein 1 (MCP1/CCL2) Biomarker Activity (AID 2283073); conditions: primary human keratinocytes with fibroblasts; actives raise or lower the signal
In short: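 Biomarker MCP-1 is measured by ELISA in primary human keratinocytes co-cultured with foreskin fibroblasts, 24 h after chemical treatment; DMSO serves as the negative control and activity baseline.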

[5] = read-out: Matrix Metallopeptidase 9 (MMP9), MMP9 (gene 4318); experiment: BSK_KF3CT_MMP9: BioMAP Diversity Plus: KF3CT Assay for Matrix Metallopeptidase 9 (MMP9) Biomarker Activity (AID 2283074); conditions: primary human keratinocytes with fibroblasts; actives raise or lower the signal;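 for AC50: MMP9 protein level quantified by ELISA in the co-culture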
In short: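 Human keratinocyte and foreskin fibroblast co-culture exposed to chemicals for 24 h; MMP9 biomarker measured by ELISA, bidirectional fitting relative to DMSO; cytotoxicity tracked by SRB total protein staining in parallel cultures.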

[6] = read-out: urokinase plasminogen activator (uPA), PLAU (gene 5328); experiment: BSK_KF3CT_uPA: BioMAP Diversity Plus: KF3CT Assay for urokinase plasminogen activator (uPA) Biomarker Activity (AID 2283075); conditions: primary human keratinocytes with fibroblasts; actives raise or lower the signal
In short: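 Primary human keratinocyte/foreskin fibroblast co-culture exposed to chemical; uPA measured by ELISA at 24 h. Bidirectional fit versus DMSO, with parallel SRB total-protein staining for cytotoxicity.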

CD40, CD40 (gene 958) = experiment: BSK_LPS_CD40: BioMAP Diversity Plus: LPS Assay for CD40 Biomarker Activity (AID 2283076); conditions: primary human HUVEC with PBMC; actives raise or lower the signal
In short: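 Using a multiplexed primary human co-culture (umbilical vein endothelium plus PBMC), CD40 was read by ELISA 24 h after dosing, with cytotoxicity tracked by sulforhodamine B staining of parallel cultures and activity fitted bidirectionally versus DMSO.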

[7] = read-out: E-selectin (Homo sapiens) (UniProt P16581); experiment: BSK_LPS_Eselectin: BioMAP Diversity Plus: LPS Assay for Eselectin Biomarker Activity (AID 2283077); conditions: primary human HUVEC with PBMC; actives raise or lower the signal
In short: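 Dose chemical onto LPS-driven HUVEC/PBMC co-culture; after 24 h, run ELISA for E-selectin; fit up- and down-going responses relative to DMSO control.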

[8] = read-out: Interleukin-8 (IL8), CXCL8 (gene 3576); experiment: BSK_LPS_IL8: BioMAP Diversity Plus: LPS Assay for Interleukin-8 (IL8) Biomarker Activity (AID 2283078); conditions: primary human HUVEC with PBMC; actives raise or lower the signal
In short: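 In this LPS system, chemical-treated human umbilical vein endothelium/PBMC co-cultures were harvested at 24 h for IL-8 ELISA.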

[9] = BSK_LPS_SRB: Viability Assessment in the BioMAP Diversity Plus: LPS Assay (AID 2283079); conditions: primary human HUVEC with PBMC;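 note: total protein by sulforhodamine B absorbance as a cytotoxicity measure; measured one day after compound addition; fitted in both directions against DMSO so loss or gain of signal counts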
In short: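 Cytotoxicity endpoint in human endothelial–PBMC co-culture: 24 h exposure, then SRB (0.1%) staining, 560 nm read.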

Measured: AC50

Chain of E-selectin (Homo sapiens) (P16581 whole entry, looked up): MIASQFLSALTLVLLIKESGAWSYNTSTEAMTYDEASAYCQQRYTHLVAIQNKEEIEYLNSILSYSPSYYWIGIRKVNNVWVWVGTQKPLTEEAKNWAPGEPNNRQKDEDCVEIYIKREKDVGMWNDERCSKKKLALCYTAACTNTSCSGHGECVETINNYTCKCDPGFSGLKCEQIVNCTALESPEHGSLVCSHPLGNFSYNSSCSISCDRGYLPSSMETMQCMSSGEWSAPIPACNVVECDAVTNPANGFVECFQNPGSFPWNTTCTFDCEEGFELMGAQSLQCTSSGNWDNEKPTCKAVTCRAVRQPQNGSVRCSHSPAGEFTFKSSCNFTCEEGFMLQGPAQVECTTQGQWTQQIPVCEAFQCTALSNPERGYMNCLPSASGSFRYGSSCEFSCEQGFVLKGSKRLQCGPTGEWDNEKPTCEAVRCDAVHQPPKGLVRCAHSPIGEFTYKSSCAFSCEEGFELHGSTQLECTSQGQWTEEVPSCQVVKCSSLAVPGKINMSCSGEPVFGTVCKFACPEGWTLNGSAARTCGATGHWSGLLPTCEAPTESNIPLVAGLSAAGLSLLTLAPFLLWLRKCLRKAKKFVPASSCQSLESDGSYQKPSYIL

C[C@]12CC[C@@H]3c4ccc(O)cc4CC[C@H]3[C@@H]1CC[C@@H]2O
active: [9] 12 µM
inactive: all other assays above

OCCN1CCOCC1
inactive: all assays above

c1ccc2c(c1)-c1ccc3ccc4cccc5cc-2c1c3c45
active: [2] 0.825 µM | [4] 0.238 µM | CD40, CD40 (gene 958) 2.76 µM
inactive: all other assays above

CCOC(=O)CCCCCCCCC(=O)OCC
inactive: all assays above

CC=CC(=O)C1=C(C)C=CCC1(C)C
inactive: all assays above

C=C(C)C(N)=O
inactive: all assays above

c1ccc(OCCOc2ccccc2)cc1
inactive: [1] | [2] | [4] | [5] | [6] | CD40, CD40 (gene 958) | [7] | [8] | [9]
active: [1] 2.45 µM

CC/C(=C(\c1ccccc1)c1ccc(OCCN(C)C)cc1)c1ccccc1
active: [1] 8.27 µM and 11.2 µM | [2] 7.86 µM and 9.54 µM | [3] 8.7 µM and 6.05 µM | [4] 5.98 µM and 7.88 µM | [5] 7.84 µM and 8.19 µM | [6] 9.92 µM and 9.67 µM | CD40, CD40 (gene 958) 7.05 µM and 5.81 µM | [7] 28.3 µM and 14.3 µM | [8] 26.5 µM and 10.8 µM | [9] 9.77 µM and 10.4 µM

CCCCCCCC1CCCC1=O (centres undefined)
active: [2] 31.3 µM | [3] 36.3 µM | [4] 31.5 µM | [5] 28.7 µM | [6] 35.6 µM
inactive: [1] | CD40, CD40 (gene 958) | [7] | [8] | [9]

CC(=O)CCC=C(C)CCC=C(C)C
inactive: all assays above

CC1(C)[C@H](C=C(Cl)Cl)[C@H]1C(=O)OCc1cccc(Oc2ccccc2)c1
inactive: all assays above

CCOC(=O)C=Cc1ccccc1
inactive: all assays above

COc1ccccc1NC(=O)CC(C)=O
inactive: all assays above

CCCCOCCOCCO
inactive: all assays above

O=C1OC2(c3ccc(O)cc3Oc3cc(O)ccc32)c2ccccc21
inactive: all assays above

CC(C)Cc1ccc(C(C)C(=O)O)cc1 (centres undefined)
inactive: all assays above

Nc1ccc(N)c([N+](=O)[O-])c1
inactive: all assays above

O=C(c1ccc(OCCN2CCCCC2)cc1)c1c(-c2ccc(O)cc2)sc2cc(O)ccc12
active: [1] 21.8 µM | [2] 29.3 µM | [3] 19.8 µM | [4] 29.1 µM | [5] 17.9 µM | [6] 34.9 µM | CD40, CD40 (gene 958) 16.6 µM | [7] 38.3 µM | [8] 33.8 µM | [9] 26.7 µM

NC(=O)c1c(Cl)cccc1Cl
inactive: all assays above

CC(=O)OCC=C(C)CCC=C(C)CCC=C(C)C
inactive: all assays above

C=C1CC/C=C(\C)CC[C@@H]2[C@@H]1CC2(C)C
active: [1] 29.6 µM | [2] 10.8 µM | [3] 20 µM | [4] 4.87 µM | [5] 20 µM | [6] 34.5 µM | CD40, CD40 (gene 958) 30.5 µM | [7] 21.2 µM | [9] 36.3 µM
inactive: [8]

O=S1(=O)CC(Cl)(Cl)C(Cl)(Cl)C1
active: [1] 1.52 µM | [2] 1.36 µM | [3] 1.11 µM | [4] 1.38 µM | [5] 1.74 µM | [6] 2 µM | CD40, CD40 (gene 958) 0.457 µM | [7] 1.1 µM | [8] 1.47 µM | [9] 5.01 µM

O=S(=O)(O)C(F)(F)C(F)(F)OC(F)(F)C(F)(F)F
active: [8] 30 µM and 10 µM
not listed: [3]
inactive: all other assays above

CC1=CC(C)C(C=O)C(C)C1 (centres undefined) (tested in a mixture with another compound)
inactive: all assays above

CCCCCCCCCC(=O)OCC
active: [3] 32.2 µM | [4] 13.3 µM
inactive: all other assays above

O=C(O)C(F)(F)C(F)(F)C(F)(F)C(F)(F)C(F)(F)C(F)(F)C(F)(F)C(F)F
active: [8] 8.81 µM and 17.9 µM
not listed: [3]
inactive: all other assays above

C#C[C@]1(O)CC[C@H]2[C@@H]3CCc4cc(O)ccc4[C@H]3CC[C@@]21C
active: [8] 31.2 µM | [9] 9.58 µM
inactive: all other assays above

CCn1cc(C(=O)O)c(=O)c2ccc(C)nc21
not listed: [3]
inactive: all other assays above

C=CC(=O)OCC(CO)(COC(=O)C=C)COC(=O)C=C
active: [1] 0.517 µM | [2] 0.529 µM | [3] 0.415 µM | [4] 5.44 µM | [5] 0.4 µM | [6] 0.685 µM | CD40, CD40 (gene 958) 0.454 µM | [7] 0.311 µM | [8] 3.97 µM | [9] 0.749 µM

CCC(=O)OCC=Cc1ccccc1
inactive: all assays above

OCC(F)(OC(F)(F)C(F)(OC(F)(F)C(F)(F)C(F)(F)F)C(F)(F)F)C(F)(F)F (centres undefined)
active: [2] 5.58 µM and 5.62 µM | [4] 5.14 µM | [5] 5.19 µM and 3.33 µM | [6] 5.49 µM and 3.33 µM | CD40, CD40 (gene 958) 1.1 µM | [7] 5.03 µM and 3.77 µM
inactive: [1] | [4] | CD40, CD40 (gene 958) | [8] | [9]

CCCO[Si](OCCC)(OCCC)OCCC
inactive: [1] | [2] | [4] | [5] | [6] | CD40, CD40 (gene 958) | [7] | [8] | [9]
active: [8] 3.97 µM

CC(C)(C)c1cccc(O)c1
inactive: all assays above

CCCCN(CCO)CCO
active: [6] 14.9 µM
inactive: [1] | [2] | [4] | [5] | [6] | CD40, CD40 (gene 958) | [7] | [8] | [9]

C=C(F)C(=O)OC(C(F)(F)F)C(F)(F)F
not listed: [3]
inactive: all other assays above

CCCCCCCCCCCCS
active: [1] 20 µM | [2] 20 µM | [3] 29.3 µM | [5] 14.2 µM | [6] 20 µM | CD40, CD40 (gene 958) 20 µM | [7] 20 µM | [9] 20 µM
inactive: [4] | [8]

CC(=O)c1ccc(C)cc1
not listed: [3]
inactive: all other assays above

C=C(C)C(=O)OCCC(F)(F)C(F)(F)C(F)(F)C(F)(F)C(F)(F)C(F)(F)C(F)(F)C(F)(F)F
not listed: [3]
inactive: all other assays above

c1ccc(Sc2ccccc2)cc1
inactive: CD40, CD40 (gene 958)
active: [1] 30.8 µM | [2] 27.8 µM | [3] 32 µM | [4] 32.8 µM | [5] 32.7 µM | [6] 33.1 µM | [7] 33.1 µM | [8] 20 µM | [9] 32.2 µM

CC(C)CCCC(C)(C)O
not listed: [3]
inactive: all other assays above

CC(C)(CO)CO
not listed: [3]
inactive: all other assays above

CC(=O)OC(C)(C)C1CC=C(C)CC1 (centres undefined)
active: [2] 33.8 µM | [6] 32.4 µM
inactive: all other assays above

O=C(O)C(F)(F)OC(F)(F)C(F)(F)OC(F)(F)C(F)(F)C(F)(F)C(F)(F)F
active: CD40, CD40 (gene 958) 48.6 µM | [9] 51 µM
inactive: [1] | [2] | [4] | [5] | [6] | CD40, CD40 (gene 958) | [7] | [8] | [9]

COC(=O)c1ccc(C(=O)OC)cc1
inactive: all assays above
